Here are results for ten molecules from PubChem BioAssay (NCI).

The panel holds about 79,000 compounds, 15% with a hit somewhere; the sample as a whole holds those more often. Values without a mark were called inactive. The source made the active and inactive calls. No stated cut-off is given here; in the data, active means growth inhibition above about 70%; inactive means the rest.

The nature of experiment [1]: NCI Yeast Anticancer Drug Screen. Data for the rad50 strain (AID 155).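 Further: 0% = growth of vehicle-only cultures of the same strain.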 The settings on record: S. cerevisiae rad50 strain growth inhibition, stronger effect = higher value. The gist of the method: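 Cells are treated with compound, grown, and their growth is then scored against vehicle-only cultures of the same repair-deficient yeast strain.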
Experiment [2] in a line: NCI Yeast Anticancer Drug Screen. Data for the mec2-1 strain (AID 157). The settings on record: S. cerevisiae mec2-1 strain, stronger effect = higher value. Put shortly: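 Compounds were applied to mec2-1 yeast cells. Their growth was then compared with that of vehicle-treated cultures to give growth inhibition.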
Experiment [3] in a line: NCI Yeast Anticancer Drug Screen. Data for the sgs1 mgt1 strain (AID 161).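 Further: 0% = growth of cultures given vehicle only.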 The settings on record: S. cerevisiae sgs1 mgt1 strain, stronger effect = higher value. Put shortly: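 This yeast growth screen uses a strain with defined DNA-repair lesions; compound-treated growth is compared with vehicle-treated growth.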
A short description of experiment [4]: NCI Yeast Anticancer Drug Screen. Data for the cln2 rad14 strain (AID 165).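 Further: 0% = growth equal to vehicle treated cultures.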 The settings on record: S. cerevisiae cln2 rad14 strain, stronger effect = higher value. The gist of the method:
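Strain: cln2 rad14 yeast, altered in cell cycle control and DNA damage repair. Read-out: growth inhibition vs vehicle.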

The nature of experiment [5]: NCI Yeast Anticancer Drug Screen. Data for the bub3 strain (AID 167). The settings on record: S. cerevisiae bub3 mutant strain, stronger effect = higher value. The gist of the method: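 Part of a panel of yeast mutants defective in DNA damage repair or cell cycle regulation. Each strain is grown with compound, and inhibition is calculated relative to solvent-treated cultures.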

The nature of experiment [6]: NCI Yeast Anticancer Drug Screen. Data for the mlh1 rad18 strain (AID 175). The settings on record: S. cerevisiae mlh1 rad18 strain growth inhibition, stronger effect = higher value. Put shortly:
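A repair-deficient yeast strain is exposed to test compound, and growth is scored relative to vehicle-treated controls.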

The mark [7] stands for this setting: at 5.0 µM (retest, dose inferred, filed as 0.5).
The mark [8] stands for this setting: at 50.0 µM (retest, dose inferred, filed as 5.0).

On to `CSC(=S)N/N=C(\C)c1ccc[nH]1`, for which the growth inhibition was -2% in experiment [1] (setting [7]); 96% (active) in experiment [1] (setting [8]); 83.8% (active) in experiment [1] (at 50.0 µM); 0% in experiment [2] (setting [7]); 96% (active) in experiment [2] (setting [8]); 90.8% (active) in experiment [2] (at 50.0 µM). The growth inhibition in experiment [3] (setting [7]) was 13%; in experiment [3] (setting [8]), 96% (active); in experiment [3] (at 50.0 µM), 79.7% (active); in experiment [4] (setting [7]), -13%; in experiment [4] (setting [8]), 92% (active); in experiment [4] (at 50.0 µM) it was 72.6% (active). The growth inhibition in experiment [5] (setting [7]) is 0%; in experiment [5] (setting [8]) it was 97% (active); in experiment [5] (at 50.0 µM), 90.2% (active); in experiment [6] (setting [7]), 2%; in experiment [6] (setting [8]), 77% (active); in experiment [6] (at 50.0 µM), 85.7% (active).

For `CN(C)C(=S)/N=c1\ss/c(=N\C(=S)N(C)C)n1Cc1ccco1`, the growth inhibition in experiment [1] (setting [7]) was -2%; in experiment [1] (setting [8]), 2%; in experiment [1] (at 50.0 µM), 12.2%; in experiment [2] (setting [7]) it was -2%; in experiment [2] (setting [8]), 0%; in experiment [2] (at 50.0 µM) it was -10.7%. The growth inhibition in experiment [3] (setting [7]) was -2%; in experiment [3] (setting [8]) it was 4%; in experiment [3] (at 50.0 µM), -2.7%; in experiment [4] (setting [7]) it was -4%; in experiment [4] (setting [8]), 3%; in experiment [4] (at 50.0 µM), 9.1%. Further, the growth inhibition was 0% in experiment [5] (setting [7]); -1% in experiment [5] (setting [8]); -3.05% in experiment [5] (at 50.0 µM); -1% in experiment [6] (setting [7]); 2% in experiment [6] (setting [8]); -3.15% in experiment [6] (at 50.0 µM).

As for `OCC1CCCCCCCCCCC1`, the growth inhibition in experiment [1] (setting [7]) was -2%; in experiment [1] (setting [8]), 90% (active); in experiment [1] (at 50.0 µM), 98.2% (active); in experiment [2] (setting [7]), 0%; in experiment [2] (setting [8]) it was 66%; in experiment [2] (at 50.0 µM) it was 75.2% (active). Also, the growth inhibition in experiment [3] (setting [7]) was 1%; in experiment [3] (setting [8]), 22%; in experiment [3] (at 50.0 µM) it was 94.3% (active); in experiment [4] (setting [7]), 1%; in experiment [4] (setting [8]) it was 30%; in experiment [4] (at 50.0 µM), 92.3% (active). The growth inhibition in experiment [5] (setting [7]) was 10%; in experiment [5] (setting [8]), 58%; in experiment [5] (at 50.0 µM), 94.7% (active); in experiment [6] (setting [7]) it was -1%; in experiment [6] (setting [8]), 51%; in experiment [6] (at 50.0 µM), 89.2% (active).

On to `O=C(OCc1ccccc1)N(CCCCN(CCCNCc1ccccc1)C(=O)OCc1ccccc1)CCCNCc1ccccc1`, for which the growth inhibition is 11% in experiment [1] (setting [7]); 99% (active) in experiment [1] (setting [8]); 90.3% (active) in experiment [1] (at 50.0 µM); 22% in experiment [2] (setting [7]); 100% (active) in experiment [2] (setting [8]); 93.2% (active) in experiment [2] (at 50.0 µM). Also, the growth inhibition in experiment [3] (setting [7]) is 10%; in experiment [3] (setting [8]), 100% (active); in experiment [3] (at 50.0 µM), 91.7% (active); in experiment [4] (setting [7]), 3%; in experiment [4] (setting [8]) it was 99% (active); in experiment [4] (at 50.0 µM), 90% (active). Also, the growth inhibition in experiment [5] (setting [7]) was 29%; in experiment [5] (setting [8]), 99% (active); in experiment [5] (at 50.0 µM), 91.8% (active); in experiment [6] (setting [7]) it was 28%; in experiment [6] (setting [8]), 99% (active); in experiment [6] (at 50.0 µM) it was 91.2% (active).

In the case of `O=C1C=CC(=O)C2C1Cc1ccccc1C2c1ccccc1` (stereo not given), the growth inhibition in experiment [1] (setting [7]) was 15%; in experiment [1] (setting [8]), 97% (active); in experiment [1] (at 50.0 µM) it was 98.8% (active); in experiment [2] (setting [7]) it was 26%; in experiment [2] (setting [8]), 98% (active); in experiment [2] (at 50.0 µM), 99.3% (active). Also, the growth inhibition in experiment [3] (setting [7]) was 58%; in experiment [3] (setting [8]) it was 98% (active); in experiment [3] (at 50.0 µM), 99% (active); in experiment [4] (setting [7]) it was 9%; in experiment [4] (setting [8]), 92% (active); in experiment [4] (at 50.0 µM) it was 98.8% (active). Besides, the growth inhibition in experiment [5] (setting [7]) was 14%; in experiment [5] (setting [8]), 98% (active); in experiment [5] (at 50.0 µM), 98.8% (active); in experiment [6] (setting [7]) it was 23%; in experiment [6] (setting [8]), 98% (active); in experiment [6] (at 50.0 µM), 98.5% (active).

`O=C1C=CC(=O)C1=Cc1ccc(Cl)c(Cl)c1`: the growth inhibition in experiment [1] (setting [7]) was 99% (active); in experiment [1] (setting [8]) it was 99% (active); in experiment [1] (at 50.0 µM), 98.8% (active); in experiment [2] (setting [7]), 100% (active); in experiment [2] (setting [8]) it was 99% (active); in experiment [2] (at 50.0 µM), 98.9% (active). In addition, the growth inhibition is 100% (active) in experiment [3] (setting [7]); 98% (active) in experiment [3] (setting [8]); 98.7% (active) in experiment [3] (at 50.0 µM); 100% (active) in experiment [4] (setting [7]); 99% (active) in experiment [4] (setting [8]); 99.2% (active) in experiment [4] (at 50.0 µM). In addition, the growth inhibition in experiment [5] (setting [7]) was 100% (active); in experiment [5] (setting [8]), 99% (active); in experiment [5] (at 50.0 µM), 98.8% (active); in experiment [6] (setting [7]), 100% (active); in experiment [6] (setting [8]), 99% (active); in experiment [6] (at 50.0 µM), 99% (active).

For the molecule `O=C(CC(=O)C(F)(F)F)c1ccc(-c2ccccc2)cc1`, the growth inhibition is 27% in experiment [1] (setting [7]); 99% (active) in experiment [1] (setting [8]); 97% (active) in experiment [1] (at 50.0 µM); 45% in experiment [2] (setting [7]); 99% (active) in experiment [2] (setting [8]); 98.2% (active) in experiment [2] (at 50.0 µM). Also, the growth inhibition in experiment [3] (setting [7]) is 39%; in experiment [3] (setting [8]), 99% (active); in experiment [3] (at 50.0 µM), 98% (active); in experiment [4] (setting [7]), 14%; in experiment [4] (setting [8]), 98% (active); in experiment [4] (at 50.0 µM), 97.8% (active). For the same molecule, the growth inhibition in experiment [5] (setting [7]) was 36%; in experiment [5] (setting [8]) it was 99% (active); in experiment [5] (at 50.0 µM) it was 97.2% (active); in experiment [6] (setting [7]) it was 45%; in experiment [6] (setting [8]), 99% (active); in experiment [6] (at 50.0 µM), 98.7% (active).

On to `CSS(=O)(=O)c1ccc(C)cc1`, for which the growth inhibition was 22% in experiment [1] (setting [7]); 99% (active) in experiment [1] (setting [8]); 99.7% (active) in experiment [1] (at 50.0 µM); 22% in experiment [2] (setting [7]); 100% (active) in experiment [2] (setting [8]); 99.7% (active) in experiment [2] (at 50.0 µM). Moreover, the growth inhibition in experiment [3] (setting [7]) was 21%; in experiment [3] (setting [8]) it was 100% (active); in experiment [3] (at 50.0 µM) it was 99.2% (active); in experiment [4] (setting [7]), -27%; in experiment [4] (setting [8]) it was 99% (active); in experiment [4] (at 50.0 µM), 99.4% (active). The growth inhibition in experiment [5] (setting [7]) is 18%; in experiment [5] (setting [8]) it was 100% (active); in experiment [5] (at 50.0 µM) it was 99.5% (active); in experiment [6] (setting [7]), -10%; in experiment [6] (setting [8]), 99% (active); in experiment [6] (at 50.0 µM) it was 99.5% (active).

As to `C=CCOc1ccccc1C(=O)OC`, the growth inhibition was 3% in experiment [1] (setting [7]); 0% in experiment [1] (setting [8]); -4.6% in experiment [1] (at 50.0 µM); 6% in experiment [2] (setting [7]); -4% in experiment [2] (setting [8]); 7.9% in experiment [2] (at 50.0 µM). Also, the growth inhibition was -1% in experiment [3] (setting [7]); -5% in experiment [3] (setting [8]); 7.2% in experiment [3] (at 50.0 µM); 5% in experiment [4] (setting [7]); -4% in experiment [4] (setting [8]); 30.9% in experiment [4] (at 50.0 µM). In addition, the growth inhibition was -3% in experiment [5] (setting [7]); -10% in experiment [5] (setting [8]); -2.45% in experiment [5] (at 50.0 µM); 3% in experiment [6] (setting [7]); -1% in experiment [6] (setting [8]); 0.3% in experiment [6] (at 50.0 µM).

For `O=C(O)c1ccccc1C(=O)c1ccc2c(c1)Cc1ccccc1-2`, the growth inhibition in experiment [1] (setting [7]) is -5%; in experiment [1] (setting [8]) it was 9%; in experiment [1] (at 50.0 µM), 68.6%; in experiment [2] (setting [7]), -3%; in experiment [2] (setting [8]), 4%; in experiment [2] (at 50.0 µM), 41.3%. In addition, the growth inhibition in experiment [3] (setting [7]) is -4%; in experiment [3] (setting [8]), 7%; in experiment [3] (at 50.0 µM) it was 44.9%; in experiment [4] (setting [7]), -28%; in experiment [4] (setting [8]), 31%; in experiment [4] (at 50.0 µM), 74.8% (active). In addition, the growth inhibition in experiment [5] (setting [7]) is 4%; in experiment [5] (setting [8]), 5%; in experiment [5] (at 50.0 µM) it was 42.8%; in experiment [6] (setting [7]) it was 3%; in experiment [6] (setting [8]) it was 26%; in experiment [6] (at 50.0 µM), 76% (active).
